Compound activity: PubChem, several laboratories
The entries come from a sample that favours hits as a whole.
NPR2 activator = GC-B (human) receptor activation | activation, % at 10 µM | hit rate 0.11% among 370,000 | AID 1920062 | HEK293-GC-B cells, CNP EC30, cGMP TR-FRET; 0% at EC30 CNP, 100% saturating CNP | P20594;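 active means activation at 10 µM reaching about 35% in either raw or pattern-adjusted values, limit read from the data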
ALR inh = inhibitors of human sulfhydryl oxidase ALR | P55789 | inhibition, % (concentration not given with the values) | AID 485317 | hit rate 3.8% among 290,000 | purified ALR, DTT oxidation, H2O2 HRP-luminol luminescence;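 active means mean replicate inhibition above about 79%, with every replicate also reaching it, limit read from the data; inconclusive means only one of the two criteria met; inactive means mean below limit and not every replicate reaching it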
NPR1 activator = GC-A (human) enzyme activation | P16066 | HEK293 GC-A cells, cGMP TR-FRET, EC30 ANP; 0% at EC30 ANP, 100% saturating ANP | activation, % at 10 µM | hit rate 0.14% among 370,000; in the data active means activation above about 40%
HDAC3 inh = inhibitors of human histone deacetylase 3. O15379. recombinant HDAC3, fluorogenic peptide/trypsin coupled, fluorescence. hit rate 0.15% among 320,000. inhibition, % at 8.3 µM; in the data active means inhibition above about 26%, passing the limit was not always enough; inconclusive means no clear call, values can overlap the other calls
Target sequence (O15379 whole entry, looked up): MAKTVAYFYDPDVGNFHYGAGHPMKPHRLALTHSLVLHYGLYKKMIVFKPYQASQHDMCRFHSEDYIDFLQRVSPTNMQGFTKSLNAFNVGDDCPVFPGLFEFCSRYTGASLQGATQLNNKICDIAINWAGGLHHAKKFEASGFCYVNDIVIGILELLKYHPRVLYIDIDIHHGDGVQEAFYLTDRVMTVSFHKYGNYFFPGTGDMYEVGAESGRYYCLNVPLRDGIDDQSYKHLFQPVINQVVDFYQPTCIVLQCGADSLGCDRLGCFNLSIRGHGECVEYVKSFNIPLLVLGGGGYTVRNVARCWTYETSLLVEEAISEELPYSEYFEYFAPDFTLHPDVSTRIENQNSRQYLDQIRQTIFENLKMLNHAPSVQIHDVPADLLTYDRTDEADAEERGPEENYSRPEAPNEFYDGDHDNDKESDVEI
An asterisk follows results filed as active; i = inactive; ? = inconclusive; / = no result shown.

SMILES	NPR2 activator	ALR inh	NPR1 activator	HDAC3 inh
COc1ccccc1N1CCN(C(c2cccs2)C(C)NC(=O)C(=O)N2CCCCC2)CC1 (centres undefined)	0	74	-3	-4
COc1ccc(O)c(-c2cc(-c3ccccc3[N+](=O)[O-])[nH]n2)c1	-4	99*	-4	1
CCN(CC)CCn1c2c(c(SCC(=O)Nc3nccs3)nc1=O)CCCC2	-2	98*	5	4
O=C1NC(c2cccc3ccccc23)Nc2ccc(Cl)cc21 (centres undefined)	-8	/	-10	/
COC1CCCCC1Nc1cccc(SC)c1 (centres undefined)	0	99*	2	1
Cc1ccc(N2CCC(N3CCN(C4CCCCC4)C(CCO)C3)CC2)cc1 (centres undefined)	2	99*	4	1
C1=C(c2ccccc2)Nc2ccccc2N=C1c1ccccc1	1	/	-3	5
COc1ccc2c(c1)CC(C)C/C2=N\NC(=O)c1ccco1 (centres undefined)	-2	-3	2	2
Cc1oc(-c2ccccc2Cl)nc1CSCC(=O)NC1CC1	-4	98*	6	5
C/C(=N\NC(=O)c1ccn(C)n1)c1cccc(NC(=O)c2ccc(C)s2)c1	-1	-4	-2	-15
NC(=O)C1(N2CCCCC2)CCN(C(=O)c2cc(COc3c(F)cccc3F)on2)CC1	-2	/	2	/
Cc1cc(C(=O)NNc2cc(Cl)ccc2Cl)no1	2	/	0	-3
O=[N+]([O-])c1ccc(-c2cnc(NO)nc2)cc1	1	99*	4	5
COc1cccc2c(SCC(=O)N/N=C/c3ccc(O)c(O)c3)cc(C)nc12	-5	100*	-9	7
Cc1ccc(NC(=O)c2nc(S(=O)(=O)Cc3ccccc3)ncc2Cl)cc1	15	1	38	8
Cc1cccc(CS(=O)(=O)c2ncc(Cl)c(C(=O)Nc3c(C)cccc3C)n2)c1	4	98*	1	/
Cc1ccc(NC(=O)c2ccc(OCc3c(C)noc3C)cc2)cc1C	10	21	0	-12
CC(=O)Nc1ccc(NC(=O)C(C)OC(=O)c2cccc(S(=O)(=O)N3CCCCCC3)c2)cc1 (centres undefined)	2	0	2	3
O=C(CSc1nc2sc3c(c2c(=O)n1-c1ccccc1)CCCC3)N/N=C/c1ccc(C(=O)O)cc1	/	34	/	-2
COc1ccccc1OCC(=O)N/N=C(\C)c1ccc2ccccc2c1	-1	/	-4	/
Cc1nc2ccc(NC(=O)c3ccco3)cc2nc1C	3	99*	3	-14
Cc1nnsc1-c1nnc(SCC(=O)c2ccc(C#N)cc2)n1C1CC1	-4	29	-2	-8
Cc1ccc(/C=N\NC(=O)/C(=C\Nc2nccc(C)n2)NC(=O)c2ccccc2)cc1	6	/	11	/
O=C(CSCc1ccc(Br)cc1)N1CCCC1	-4	-26	5	0
COc1ccc(CN2C[C@@H](CO)O[C@@H](n3cnc4c(N5CCOCC5)ncnc43)C2)cc1	-2	/	2	/
SMILES	NPR2 activator	ALR inh	NPR1 activator	HDAC3 inh
Cc1cc(-c2n[nH]c(=S)o2)c(C)n1-c1ccccc1	2	95*	-2	7
Cc1sc2nc(CN3CCC(C)CC3)nc(Cl)c2c1C	-1	97*	1	-6
O=C(O)c1ccc(-n2cccc2/C=N\NC(=O)c2cc3cc(Br)ccc3o2)cc1	-1	87*	-6	11
COc1ccc(Cl)cc1C(=O)NNC(=O)CSc1nnnn1C	-1	-8	0	-8
COc1ccc(Cl)c2c1[nH]c1nc(SCc3cccnc3)nnc12	43*	-38	32	-1
O=c1c(C(c2c(O)nc3n(c2=O)CCS3)c2cccc3ccccc23)c(O)nc2n1CCS2	1	96*	1	6
CCOC(=O)CSc1nc2sc3c(c2c(=O)n1-c1ccc(OCC)cc1)CCN(C)C3	-4	94*	13	5
CCn1c(C)nnc1SCC(=O)Nc1ccc(N2CCOCC2)cc1	0	88*	5	-4
COc1ccc(NC(=O)COC(=O)CCc2ccccc2)c(OC)c1	-3	0	0	3
CS(=O)(=O)c1ccc(C(=O)OCC(=O)NC(=O)Cc2ccccc2)cc1	3	-9	-1	-5
O=C(O)c1cc(S(=O)(=O)Nc2ccc3cn[nH]c3c2)ccc1O	3	4	1	-2
CN(C)c1ccc(NS(=O)(=O)c2cc(Cl)ccc2Cl)cc1	2	99*	-3	-2
C=CCn1c(SCC(=O)N2CCN(c3ccccc3)CC2)nc2c([nH]c3ccccc32)c1=O	0	-1	-4	-3
CCOC(=O)C1CCN(C(=O)c2ccc(S(=O)(=O)Nc3ccccc3OC)cc2)CC1	1	-1	-1	0
O=C(CN1CCN(c2ccccc2O)CC1)NC(c1ccccc1)c1ccccc1	3	11	-5	16
NC(CO)(CO)COCc1ccccc1	-4	-1	0	5
COc1cc(/C=C2\C(=O)NN(c3ccccc3)C2=O)ccc1OCC(N)=O	4	96*	-3	6
COC(=O)[C@]12C[C@H](CC(=O)NCc3ccc(C)o3)C(=O)N(Cc3ccc4c(c3)OCO4)C1=C[C@H](C(C)(C)C)O[C@@H]2C	-4	/	-3	/
Cc1ccc2c(c1)c1c(n2CC(O)CN2CCCCC2C)CCCC1 (centres undefined)	-8	95*	-21	-2
COc1ccc(S(=O)(=O)N2CCN(C(=O)Cc3ccsc3)CC2)cc1	1	/	-2	/
CC(C)CCN1CCN(C2CCN(c3ccc4c(c3)OCO4)CC2)CC1CCO (centres undefined)	1	99*	-2	-5
CC(c1ccccc1)N(C)C(=O)CSc1nnc(C2CC2)n1C1CC1 (centres undefined)	3	3	-2	5
Cc1ccccc1NC(=O)CSC(N)=O	7	/	5	-1
Oc1ccccc1-c1cc(-c2ccccc2Cl)[nH]n1	-12	89*	8	8
COC(=O)C[C@@H]1CC[C@@H](NS(=O)(=O)c2ccc(OC)cc2)[C@@H](CO)O1	2	/	4	/
SMILES	NPR2 activator	ALR inh	NPR1 activator	HDAC3 inh
COCCSc1ccccc1C(=O)N1CCN(c2ccccc2)CC1	2	87*	-1	3
O=C(NCCC(=O)N1CCC2(CC1)NCCc1[nH]cnc12)c1ccc(F)c(F)c1	7	-5	3	-14
C(=N\Nc1nc2ccccc2[nH]1)/c1ccncc1	-8	98*	-5	5
O=C(NC(=S)N1CCOCC1)c1cc2ccccc2o1	2	-1	1	2
Cc1ccc2occ(/C=N/NC(=O)c3ccc(Cl)cc3)c(=O)c2c1	-4	-1	3	-3
Cc1ccc(-c2nc3cnccn3c2Nc2c(C)cccc2C)o1	4	98*	-7	9
C=CCSc1nc(N)c(NC(=O)c2ccco2)c(=O)[nH]1	-3	-1	1	0
